Bioassay records from PubChem BioAssay.
The list is not random: actives were taken first. Their share in the collection is about 4%.
CSC inhib: cancer stem cell viability inhibitors, primary screen, luminescence; inhibition, % at 7.5 µM; hit rate 1.1% among 300,000; cancer stem cell-like cells viability; AID 2717, 2010; in the data active = inhibition above about 75%; tested in HMLE shEcad cells
Gli-Sufu antag: Gli-Sufu pathway antagonists, primary screen, luciferase luminescence, Sufu-KO-LIGHT cells, uHTS; Sufu-KO-LIGHT fibroblasts, Gli luciferase reporter luminescence; inhibition, % at 5 µM; hit rate 0.74% among 340,000;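 active = inhibition above about 55%, limit read from the data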;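 also: 0% = DMSO-treated cells and 100% = wells with medium but no cells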
PAX8 inh HTS: inhibitors of PAX8-driven TPO luciferase reporter, primary screen, RMG-I cells, single concentration. SteadyGlo, 24 h. inhibition, % at 12.6 µM. hit rate 1.2% among 360,000;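 active = mean replicate inhibition at least 60% with every replicate also reaching 60%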;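 also: luciferase light reporting Pax8 driven TPO promoter activity; plate controls were median of neutral control wells for no effect and mitoxantrone controls for full effect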
Mdm2 MdmX PPI: inhibitors of human Mdm2-MdmX association, primary screen, cell-based, luminescence, split luciferase, SaOS-2, uHTS; Protein Mdm4 (Homo sapiens) + E3 ubiquitin-protein ligase Mdm2 (Homo sapiens), …; SaOS-2 split-luciferase Mdm2/MdmX complementation; inhibition, % at 8 µM; hit rate 3% among 330,000;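 active = inhibition of at least 50% at 8 µM in the primary screen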
Target sequence (O15151 whole entry, looked up): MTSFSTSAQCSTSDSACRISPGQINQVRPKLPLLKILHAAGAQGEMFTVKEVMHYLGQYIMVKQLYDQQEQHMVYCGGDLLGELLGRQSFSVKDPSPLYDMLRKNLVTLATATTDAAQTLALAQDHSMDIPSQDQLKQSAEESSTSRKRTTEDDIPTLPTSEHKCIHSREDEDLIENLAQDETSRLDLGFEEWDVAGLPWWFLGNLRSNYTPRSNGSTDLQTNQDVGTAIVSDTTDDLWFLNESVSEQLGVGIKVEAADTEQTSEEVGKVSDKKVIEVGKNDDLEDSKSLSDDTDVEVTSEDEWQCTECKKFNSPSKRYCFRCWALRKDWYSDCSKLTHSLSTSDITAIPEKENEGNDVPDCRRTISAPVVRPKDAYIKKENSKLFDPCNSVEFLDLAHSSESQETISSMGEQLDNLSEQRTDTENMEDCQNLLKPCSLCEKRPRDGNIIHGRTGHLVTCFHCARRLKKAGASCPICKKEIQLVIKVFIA
Target sequence (Q00987 whole entry, looked up): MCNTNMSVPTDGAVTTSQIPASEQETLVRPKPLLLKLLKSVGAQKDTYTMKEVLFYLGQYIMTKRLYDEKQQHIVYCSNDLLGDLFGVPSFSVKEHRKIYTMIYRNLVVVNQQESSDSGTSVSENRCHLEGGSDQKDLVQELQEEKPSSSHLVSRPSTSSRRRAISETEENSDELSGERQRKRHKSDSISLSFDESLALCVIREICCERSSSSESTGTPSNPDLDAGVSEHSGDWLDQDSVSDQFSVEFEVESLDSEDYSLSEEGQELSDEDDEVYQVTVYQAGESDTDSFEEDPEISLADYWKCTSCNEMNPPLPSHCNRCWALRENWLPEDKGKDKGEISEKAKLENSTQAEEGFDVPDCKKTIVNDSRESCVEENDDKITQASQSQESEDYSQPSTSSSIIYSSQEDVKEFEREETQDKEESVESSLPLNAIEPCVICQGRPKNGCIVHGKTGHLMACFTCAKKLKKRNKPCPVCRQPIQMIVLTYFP
Shn3 inh set2: reduction of Shn3 3'UTR firefly luciferase signal, primary screen, Schnurri-3 inhibitor project, cell-based, Clone20 osteoblasts, set 2; Clone20 osteoblast Shn3 3'UTR firefly luciferase, 24 h; inhibition, % at 12.5 µM; hit rate 0.52% among 360,000; AID 588674, 2011;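 active = mean inhibition of at least 75% with every replicate also reaching 75%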;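 also: 0% = median of neutral control wells and 100% = pilot-screen positive control compound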
Beta cell apopt: inhibitors of cytokine-induced beta cell apoptosis, primary screen, luminescence; INS-1E cytokine-induced death, ATP luminescence, 48 h; percent of positive-control rescue, neutral wells zero; protection from apoptosis, % (test concentration not listed); AID 435005, 2010; hit rate 0.8% among 300,000;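 active = Every replicate reaches about 75%, or at least half do and their mean reaches it too, limit read from the data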;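 also: 0% = cytokine-treated negative control wells and 100% = positive control rescue; higher means more ATP so stronger rescue from cytokine killing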
* marks the source's active call; other numbers are inactive results; ? = inconclusive; . = no result shown.

SMILES | CSC inhib | Gli-Sufu antag | PAX8 inh HTS | Mdm2 MdmX PPI | Shn3 inh set2 | Beta cell apopt
COc1ccc(S(=O)(=O)Nc2ccc3c(c2)CC(=O)N([C@@H](C)CO)C[C@H](C)[C@H](CN(C)S(=O)(=O)c2ccc(F)cc2)O3)cc1 | . | . | -4 | . | . | .
C[C@@H]1CN([C@@H](C)CO)C(=O)c2cc(-c3cccc(C#N)c3)cnc2O[C@@H]1CN(C)C(=O)C1CCC1 | . | . | -12 | . | . | .
Cc1ccc(O)c(O)c1 | 8 | . | . | 32 | . | -9
COc1ccc2[nH]c(C(=O)N/N=C/c3ccccc3OC)cc2c1 | 37 | -6 | 3 | 7 | -35 | 1
O=C(Nc1ccc(F)cc1)N1[C@H](CO)[C@@H]2c3ccccc3NC[C@@H]21 | . | . | -19 | . | . | .
Clc1cccc(-c2nc(NCCCN3CCOCC3)c3ccccc3n2)c1 | 91* | 12 | 21 | 9 | -1 | -2
CN1c2ccc(-c3cccc(C#N)c3)cc2[C@H]2[C@H](CCN2S(=O)(=O)c2ccccc2F)[C@H]1CO | . | . | 102* | . | . | .
N#C/C(=C(/O)CCl)c1nc2ccccc2[nH]1 | 79* | 6 | 39 | 40 | 9 | 0
CC1CCN(CC(O)Cn2c3ccccc3c3ccccc32)CC1 (stereo not drawn) | 1 | -28 | 4 | 20 | 5 | -1
C[C@@H]1CN([C@H](C)CO)C(=O)Cc2cc(NS(=O)(=O)c3ccccc3)ccc2O[C@H]1CN(C)S(=O)(=O)c1cn(C)cn1 | . | . | -19 | . | . | .
CCOc1ccccc1-c1nc(CN2CCCN(C(=O)c3ccco3)CC2)c(C)o1 | -6 | 3 | 7 | -23 | 20 | 6
Cc1ccc2nc(SCC(=O)c3c(N)n(C4CC4)c(=O)[nH]c3=O)[nH]c2c1 | . | 1 | 23 | 7 | -1 | .
Cc1ccc(C2CC(=O)Nc3cc4c(cc32)OCCO4)s1 (stereo not drawn) | 1 | 6 | . | 31 | 24 | -4
O=c1c2ccccc2nc(/C=C/c2ccc([N+](=O)[O-])o2)n1CCCO | 14 | 71* | . | 33 | 96* | 2
Cc1ccc(NC(=O)c2cc([N+](=O)[O-])ccc2N2CCOCC2)cc1S(=O)(=O)N1CCOCC1 | -9 | 1 | . | 19 | 6 | 2
CCCC(=O)N1CCC2(CC1)CN(C(=O)c1ccc(F)cc1)[C@@H](CO)c1[nH]c3cc(OC)ccc3c12 | . | . | -10 | . | . | .
CCC(=C(c1ccc(OC)cc1)c1ccc(OC)cc1)c1cn(CC(O)CN2CCN(C)CC2)c2ccccc12 (stereo not drawn) | 107* | 3 | -3 | . | 18 | 1
O=C(C[C@@H]1CC[C@@H]2[C@H](COC[C@@H](O)CN2C(=O)Nc2ccc(C(F)(F)F)cc2)O1)NC1Cc2ccccc2C1 | . | . | 88* | . | . | .
COc1ccc(Oc2nc3c(c(=O)n(C)c(=O)n3C)n2C)cc1 | -15 | -1 | -7 | 37 | -10 | -2
COc1cc(/C=N/NC(=O)c2cc(-c3ccc4c(c3)OCO4)n[nH]2)ccc1O | 75* | -16 | 26 | -4 | -8 | 42
C[C@H](CO)N1C[C@H](C)[C@H](CN(C)Cc2ccc(Cl)c(Cl)c2)OCCCC[C@H](C)Oc2ccc(NS(=O)(=O)c3ccc(F)cc3)cc2C1=O | . | . | 97* | . | . | .
C[C@@H]1CN([C@@H](C)CO)C(=O)Cc2cc(NS(=O)(=O)c3ccccc3)ccc2O[C@@H]1CN(C)C(=O)Nc1cccc2ccccc12 | . | . | 73* | . | . | .
CO[C@@H]1CN(C)C(=O)c2ccc(NC(C)=O)cc2OC[C@@H](C)N(C(=O)c2ccccn2)C[C@H]1C | . | . | -25 | . | . | .
COc1ccc([Si](C)(C)[C@@H]2[C@@H](CCO)O[C@]3(C(=O)N(Cc4cccc(NC(C)=O)c4)c4ccccc43)[C@H]2C)cc1 | . | . | 103* | . | . | .
C[C@@H]1CN([C@H](C)CO)S(=O)(=O)c2ccc(-c3ccc(C#N)cc3)cc2O[C@@H]1CN(C)Cc1cccc(F)c1 | . | . | 86* | . | . | .
SMILES | CSC inhib | Gli-Sufu antag | PAX8 inh HTS | Mdm2 MdmX PPI | Shn3 inh set2 | Beta cell apopt
O=C(NC1CCCCCC1)C1c2ccccc2C(=O)N1Cc1cccs1 (stereo not drawn) | -4 | 5 | 91* | -10 | -9 | -10
CNC[C@@H]1Oc2ccc(NS(=O)(=O)c3ccc(F)cc3)cc2CC(=O)N([C@@H](C)CO)C[C@@H]1C | . | . | -16 | . | . | .
COc1cc([N+](=O)[O-])cc(/C=C2/SC(=S)N(Cc3ccccc3)C2=O)c1O | 92* | 11 | 4 | . | 3 | 17
O=S(=O)(c1ccccc1F)N1CC[C@@H]2[C@H](CO)Nc3ccc(C4=CCCCC4)cc3[C@@H]21 | . | . | 89* | . | . | .
C[C@@H]1CN([C@@H](C)CO)C(=O)CCCn2nncc2CO[C@@H]1CN(C)C(=O)Nc1ccc(-c2cccs2)cc1 | . | . | 34 | . | -9 | .
CCn1c(=O)cc(SCC(=O)N2CCOCC2)c2ccccc21 | 0 | 24 | . | 39 | 5 | -6
COc1ccccc1C#Cc1ccc([C@H]2[C@@H](C#N)N(C(=O)C3CCC3)[C@@H]2CO)cc1 | . | . | 4 | . | . | .
CCOc1cc(/C=N/N=C/c2ccc(O)c(OCC)c2)ccc1O | -8 | 5 | 26 | 20 | 6 | -9
Cn1c(CCN2CCN(c3ccccn3)CC2)nc2cc(NC(=O)COc3ccccc3)ccc21 | -8 | 20 | 66* | 25 | 5 | -3
Cc1ccc(S(=O)(=O)Nc2ccc3c(c2)CC(=O)N([C@H](C)CO)C[C@@H](C)[C@H](CN(C)Cc2ccc4c(c2)OCO4)O3)cc1 | . | . | -2 | . | . | .
Oc1ccc(N=Nc2nc(-c3ccccc3)c(-c3ccccc3)[nH]2)cc1 | 189* | 16 | -10 | 28 | 11 | 16
CCCCNc1c(-c2ccc(SC(C)CC)c(OC)c2)nc2ccc(C)cn12 (stereo not drawn) | 123* | 29 | ? | 50 | 18 | 53
